# Assay results reported in PubChem BioAssay (NCI).
# The panel holds about 83,000 compounds, 20% with a hit somewhere; the sample as a whole holds those more often.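 Plates (96-well) were seeded with cells, treated with compound at one concentration, and incubated for 48 hours before percent growth was determined.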 Values without a mark were called inactive. Activity calls are given as the source filed them. The calls were made as follows: active = growth percent below 10; inactive = the rest.
# Experiments:
# Assay in all cases: NCI-60 one-dose screen, 48 h (100 = growth as untreated, 0 = no growth, -100 = all killed)
# Details in all cases: 10 µM
# HCT-15 colon = test system: HCT-15 colon
# HT29 colon = test system: HT29 colon
# SNB-75 CNS = test system: SNB-75 CNS
# SNB-19 CNS = test system: SNB-19 CNS
# U251 CNS = test system: U251 CNS
# PC-3 prostate = test system: PC-3 prostate
# SK-MEL-5 melanoma = test system: SK-MEL-5 melanoma
# UACC-62 melanoma = test system: UACC-62 melanoma
# LOX IMVI melanoma = test system: LOX IMVI melanoma
# SK-MEL-28 melanoma = test system: SK-MEL-28 melanoma
SMILES,growth (HCT-15 colon),growth (HT29 colon),growth (SNB-75 CNS),growth (SNB-19 CNS),growth (U251 CNS),growth (PC-3 prostate),growth (SK-MEL-5 melanoma),growth (UACC-62 melanoma),growth (LOX IMVI melanoma),growth (SK-MEL-28 melanoma)
CN(C)CCCOc1ccc(NC2=C(Cl)C(=O)C(Nc3ccc(OCCCN(C)C)cc3)=C(Cl)C2=O)cc1,-82% (active),-54.1% (active),-77.9% (active),-48.6% (active),-91.2% (active),-7.37% (active),-96.6% (active),-74.9% (active),-80.5% (active),39.4%
Nc1cc(-c2ccncc2)c[nH]c1=O,103%,103%,76.6%,111%,103%,89.1%,106%,109%,91.7%,105%
COc1cc(-c2nn(-c3cccc(NC(=O)CCN4CCN(Cc5ccccc5)CC4)c3)cc2-c2ccncc2)ccc1Cl,11.8%,-20.2% (active),-10.3% (active),39.9%,6.53% (active),7.06% (active),-95.3% (active),10.7%,-88.6% (active),-85.4% (active)
O=C1CSC(=S)N1/N=C/c1ccc(Cl)s1,97.9%,110%,111%,97.7%,99.3%,98.1%,97%,100%,88.5%,107%
CCn1c(SCc2ccc(C)cc2)nnc1-c1nn(-c2ccc(Cl)cc2Cl)c(-c2ccc(Cl)cc2)c1C,11.6%,2.65% (active),23.3%,22.1%,14.4%,5.63% (active),-92.3% (active),21.2%,7.19% (active),30.3%
CC(C)C[C@H](NC(=O)Cn1cccc(CNC(=O)c2ccccc2)c1=O)B(O)O,64.7%,-0.24% (active),-4.6% (active),34.1%,17.2%,35.8%,-34.3% (active),-17.1% (active),-60.4% (active),19.4%
Oc1ccc(/C=N/N=C2c3ccccc3-c3ccccc32)c(O)c1,46.4%,97.5%,73.1%,80.3%,78.7%,72.9%,25.8%,58.6%,70.3%,74.5%
O=C(O)c1ccc(-n2cc(CNc3ccc(Cl)cc3)c(-c3ccccc3)n2)cc1,70.5%,102%,78.4%,94.8%,93.5%,97.2%,87.6%,67.6%,74.3%,92.8%
CN(C)CCOc1cccc(-c2nc3sccn3c2-c2ccnc(S(C)(=O)=O)n2)c1,92.3%,96.8%,87.7%,87.5%,90%,80.8%,98.3%,91.4%,92.1%,100%
COc1cc(C(=O)/C=C/c2c[nH]c3ccccc23)cc(OC)c1OC,19%,-21.1% (active),45.9%,34.9%,14.7%,35.4%,-53.1% (active),30.6%,14.4%,64.7%
CN(C)CCCOc1ccccc1NC1=C(Cl)C(=O)C(Nc2ccccc2OCCCN(C)C)=C(Cl)C1=O,-49% (active),-51% (active),35%,-87.1% (active),-86.1% (active),-20.8% (active),-96.3% (active),-77.8% (active),-74.9% (active),14.1%
Cc1ccc(/C=C2/C(=O)N(C)c3ccc(S(=O)(=O)Nc4ccc(C(C)(C)C)cc4)cc32)s1,83.8%,75.7%,-9.41% (active),66.6%,62.6%,56.6%,89.4%,74.9%,58.1%,81.8%
COc1ccc(NC(=O)C2CC3C=CC2C3)c([N+](=O)[O-])c1 (stereo not given),97.1%,101%,91.2%,91.9%,98.4%,94.9%,96%,96.5%,95.3%,98.1%
IC(I)I,101%,115%,90.8%,106%,102%,109%,104%,88.9%,,109%
NC(N)=N/N=C(\c1ccccc1)C(O)c1ccccc1 (stereo not given),111%,92.3%,93.7%,95.3%,106%,94.6%,103%,94.6%,,107%
COc1ccc(C(c2ccc(OCCN(C)C)cc2)c2cc3ccccc3c3ccccc23)cc1 (stereo not given),-30.9% (active),-7.37% (active),86.8%,65%,16.6%,60.7%,58.6%,-47.8% (active),,-77.8% (active)
COc1ccc2c(c1)C(=O)/C(=C/c1ncc([N+](=O)[O-])n1C)O2,6.82% (active),-20.5% (active),69.5%,-16.6% (active),-25.4% (active),101%,-89% (active),-68.4% (active),-68.1% (active),-22.4% (active)
CCCCC1(O)CCCCC1,110%,98.5%,105%,106%,99.1%,103%,105%,102%,,106%
CS(=O)(=O)c1nccc(-c2c(-c3cccc(OCCN4CCOCC4)c3)nc3sccn23)n1,81.8%,66.9%,75.9%,82.5%,86.6%,77.9%,84.5%,89.1%,91.3%,99.3%
CCOC(=O)c1cc(C(=O)c2cc(OC)c(OC)c(OC)c2)n2nc(C)ccc12,25.3%,8.05% (active),47.7%,54%,19.1%,30.6%,3.09% (active),59%,,70.3%
O=C1c2c(c(=O)[nH]c3ccccc23)CCN1Cc1ccccc1,96.6%,99.3%,79.8%,99.6%,103%,84.9%,108%,97.1%,,107%
Cc1[nH]c2ccccc2c1/C=N/Nc1ncnc2sc3c(c12)CCN(CC(=O)OC(C)(C)C)C3,30.1%,41.8%,63.4%,93.3%,78.2%,69.2%,60.8%,81.9%,83.6%,80.7%
O=C(CCn1cnc2c(cc(-c3ccccc3)n2-c2ccccc2)c1=O)Nc1ccc(F)cc1,81.4%,89.9%,4.9% (active),72.9%,70.9%,68.6%,77.5%,63.2%,79.4%,80.5%
c1ccc(CCCCc2ccc3ccccc3n2)cc1,90.1%,87.1%,93.6%,105%,90.6%,77.1%,109%,102%,,104%
O=C(CN1CCN(C(=O)c2ccccc2)CC1)Nc1ccccc1SCc1ccccc1,87.3%,81%,75.6%,90.7%,90.8%,57.9%,56.9%,52%,,98.2%
S=C(SSC(=S)N(c1ccccc1)c1ccccc1)N(c1ccccc1)c1ccccc1,103%,96.6%,100%,99.4%,87.9%,81.9%,102%,103%,,111%
COc1cc2cc(Oc3ccc(NC(=O)Nc4ccc(Cl)c(Cl)c4)cc3)c(C)nc2cc1OC,18.9%,10.9%,22.4%,28.6%,-32.3% (active),4.12% (active),-35% (active),20.4%,,44.6%
Clc1ccc(C2=NN=C3C(Cc4ccccc4)=Nc4ccccc4N3C2)cc1,68.6%,84.6%,98.5%,93.3%,62.1%,65.1%,80.3%,79.6%,65.2%,83.4%
COc1ccc(/C=C/C(=O)C(=O)/C=C/c2ccc(OC)c(OC)c2)cc1OC,-3.56% (active),-35.2% (active),64.9%,33.1%,6.4% (active),43.6%,77.9%,-10.8% (active),-66.4% (active),-9.43% (active)
